Molecules are shown by their SMILES. Inconclusive results are not listed. The source made the active and inactive calls. The calls were made as follows: active = hit-call score of the fitted dose curve at least 0.9, where 1 is the maximum; inconclusive = response in the unintended direction; inactive = score below 0.9.

The record followed here is PubChem BioAssay (EPA / NIEHS).

In experiment [1] the target is rat Thyrotropin Releasing Hormone Receptor (TRH), Trhr (gene 25570) (UniProt Q01717). As to the kind of experiment: NVS_GPCR_rTRH: NovaScreen (NVS) G Protein-Coupled Receptor Assay for rat Thyrotropin Releasing Hormone Receptor (TRH) (AID 2283329).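 Also: hit means lower bound tracer signal versus DMSO baseline.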 The gist of the method:
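Test compounds are screened at 25 uM in duplicate against radioligand binding in rat forebrain membranes, with active pairs followed up over a concentration range. Detection uses filter-based radiodetection after a 4 h exposure.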

The target of experiment [2] is Estrogen receptor (Homo sapiens) (UniProt P03372). As to the kind of experiment: OT_ER_ERaERa_1440: Odyssey Thera (OT) 24-hour HEK293T Protein-Complementation Assay for Estrogen Receptor-alpha/-alpha Homodimer (AID 2283349).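 Also: hits raise fluorescence above DMSO for agonists and antagonists alike.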 The gist of the method: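 HEK293T, stable ERα LBD (aa 310-547) homodimer PCA; 24 h compound exposure; mean fluorescence intensity (nuclear for agonists, nuclear plus cytoplasmic for antagonists) vs vehicle; positive fitting direction, DMSO baseline.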
Sequence of Estrogen receptor (Homo sapiens) (P03372 whole entry, looked up, the tested form may be a part): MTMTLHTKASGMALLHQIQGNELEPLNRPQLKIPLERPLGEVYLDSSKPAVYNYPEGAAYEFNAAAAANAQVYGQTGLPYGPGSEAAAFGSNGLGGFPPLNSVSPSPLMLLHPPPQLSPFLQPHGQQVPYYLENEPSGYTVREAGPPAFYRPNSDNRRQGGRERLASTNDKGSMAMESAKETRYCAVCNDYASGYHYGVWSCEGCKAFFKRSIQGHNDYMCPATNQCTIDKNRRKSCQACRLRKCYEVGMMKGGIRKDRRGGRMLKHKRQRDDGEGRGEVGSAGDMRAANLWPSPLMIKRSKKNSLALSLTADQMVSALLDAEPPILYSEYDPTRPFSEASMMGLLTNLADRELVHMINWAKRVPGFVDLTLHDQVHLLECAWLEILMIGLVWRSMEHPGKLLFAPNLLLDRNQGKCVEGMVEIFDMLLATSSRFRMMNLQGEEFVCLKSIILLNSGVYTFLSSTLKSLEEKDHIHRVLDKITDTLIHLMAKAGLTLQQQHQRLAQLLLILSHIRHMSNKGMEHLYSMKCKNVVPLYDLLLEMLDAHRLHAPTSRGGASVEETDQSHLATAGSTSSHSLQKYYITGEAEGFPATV

Experiment [3] has the same target. As to the kind of experiment: OT_ER_ERaERa_0480: Odyssey Thera (OT) 8-hour HEK293T Protein-Complementation Assay for Estrogen Receptor-alpha/-alpha Homodimer (AID 2283351).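 Also: rise in fluorescence from reassembled reporter fragments on ERα LBD homodimer in nucleus or whole cell.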 Put shortly: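 Measures ERα LBD (aa 310-547) homodimer complementation in stably transfected HEK293T at 8 h post-dose, with fluorescence intensity quantified on a laser scanning cytometer relative to DMSO controls.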

Experiment [4] has as its target Estrogen receptor (Homo sapiens) + Estrogen receptor beta (Homo sapiens) (UniProt P03372+Q92731). As to the kind of experiment: OT_ER_ERaERb_0480: Odyssey Thera (OT) 8-hour HEK293T Protein-Complementation Assay for Estrogen Receptor-alpha/-beta Heterodimer (AID 2283352). The gist of the method:
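Fluorescence intensity readout from a protein-fragment complementation reporter in HEK293T; ER-alpha/ER-beta LBD heterodimer. Dosing 8 h. Gain-of-signal fit relative to DMSO negative control; laser scanning cytometry of whole-well cell population.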

Experiment [5] concerns the target Estrogen receptor (Homo sapiens) (UniProt P03372). As to the kind of experiment: NVS_NR_hER: NovaScreen (NVS) Nuclear Receptor Binding Assay for human Estrogen Receptor (ER) (AID 2283348). Put shortly:
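Cell-free MCF7-derived ER preparation, specific radioligand displaced by test compound, read by scintillation counting 18 h post-dosing. Duplicate single-point 25 uM screen, then concentration-response confirmation; DMSO baseline.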

Experiment [6] addresses human Adenosine A1 Receptor (AdoRA1), ADORA1 (gene 134) (UniProt P30542). As to the kind of experiment: NVS_GPCR_hAdoRA1: NovaScreen (NVS) G Protein-Coupled Receptor Assay for human Adenosine A1 Receptor (AdoRA1) (AID 2283254). The gist of the method:
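Each chemical is first tested twice at 25 uM, actives later in dilution series, against a radioligand bound to human cortex membranes; after 1 h, filter-retained counts are compared with DMSO controls, lower signal indicating displacement.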

Experiment [7] addresses Muscarinic acetylcholine receptor M2 (Homo sapiens) (UniProt P08172). As to the kind of experiment: NVS_GPCR_hM2: NovaScreen (NVS) G Protein-Coupled Receptor Assay for human Muscarinic, M2 Receptor (AID 2283273). The gist of the method:
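CHO-expressed human M2 receptor preparation, competitive displacement of a radioligand read by filter-based scintillation counting after 1 h. Single 25 uM duplicate screen, then concentration-response follow-up of actives; DMSO baseline.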

For experiment [8], the target named is human Thromboxane A2 Receptor (TXA2), TBXA2R (gene 6915) (UniProt P21731). As to the kind of experiment: NVS_GPCR_hTXA2: NovaScreen (NVS) G Protein-Coupled Receptor Assay for human Thromboxane A2 Receptor (TXA2) (AID 2283282).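 Also: actives reduce bound radioligand signal relative to DMSO baseline.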 Put shortly: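 Filter scintillation counting of bound radioligand, human platelet protein, 1 h exposure. Single-concentration duplicates (25 uM) first, concentration-response follow-up for actives. Binding loss scored against DMSO baseline.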
Sequence of human Thromboxane A2 Receptor (TXA2), TBXA2R (gene 6915) (P21731 whole entry, looked up): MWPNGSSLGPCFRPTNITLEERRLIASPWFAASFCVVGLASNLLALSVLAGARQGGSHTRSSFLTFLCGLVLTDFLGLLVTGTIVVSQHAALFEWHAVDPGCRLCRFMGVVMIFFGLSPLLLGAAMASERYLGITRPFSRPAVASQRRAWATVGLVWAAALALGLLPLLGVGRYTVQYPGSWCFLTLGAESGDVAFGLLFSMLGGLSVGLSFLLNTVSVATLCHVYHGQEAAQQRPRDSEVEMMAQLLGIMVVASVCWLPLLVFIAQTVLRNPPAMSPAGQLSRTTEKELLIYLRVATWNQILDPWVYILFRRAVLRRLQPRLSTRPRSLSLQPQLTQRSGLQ

In experiment [9] the target is human Peripheral-type Benzodiazepine Receptor (PBR), TSPO (gene 706) (UniProt P30536). As to the kind of experiment: NVS_MP_hPBR: NovaScreen (NVS) Membrane Protein Assay for human Peripheral-type Benzodiazepine Receptor (PBR) (AID 2283331).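 Also: hits reduce radioligand binding relative to DMSO baseline.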 Put shortly: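 Cell-free binding to human colonic membrane preparations measured by filter-based scintillation counting after 1 h. Compounds first run at 25 uM in duplicate, then concentration series for actives; signal loss against DMSO baseline.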
Sequence of human Peripheral-type Benzodiazepine Receptor (PBR), TSPO (gene 706) (P30536 whole entry, looked up): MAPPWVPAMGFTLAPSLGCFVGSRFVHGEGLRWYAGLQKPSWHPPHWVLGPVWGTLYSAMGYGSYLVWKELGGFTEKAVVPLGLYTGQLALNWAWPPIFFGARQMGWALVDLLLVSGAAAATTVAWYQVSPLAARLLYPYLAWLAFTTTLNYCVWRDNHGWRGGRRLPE

In experiment [10] the target is rat Peripheral-type Benzodiazepine Receptor (PBR), Tspo (gene 24230) (UniProt P16257). As to the kind of experiment: NVS_MP_rPBR: NovaScreen (NVS) Membrane Protein Assay for rat Peripheral-type Benzodiazepine Receptor (PBR) (AID 2283335). Put shortly:
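Single-concentration duplicate screening at 25 uM preceded concentration-series retesting of actives. Binding of a specific radioligand to rat kidney membrane PBR was read by filtration radiodetection after 1 h, with plate-wise positive and negative controls.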

Experiment [11] deals with bovine Estrogen Receptor (ER), ESR1 (gene 407238) (UniProt P49884). As to the kind of experiment: NVS_NR_bER: NovaScreen (NVS) Nuclear Receptor Binding Assay for bovine Estrogen Receptor (ER) (AID 2283345).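 Also: actives lower the bound radioligand count which means they displace the ER ligand.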 The gist of the method: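 Bovine uterine membranes; tritiated or iodinated radioligand; competitive displacement; 18 h; scintillation read; DMSO negative control; 25 uM duplicates, then concentration series for actives.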
Sequence of bovine Estrogen Receptor (ER), ESR1 (gene 407238) (P49884 whole entry, looked up): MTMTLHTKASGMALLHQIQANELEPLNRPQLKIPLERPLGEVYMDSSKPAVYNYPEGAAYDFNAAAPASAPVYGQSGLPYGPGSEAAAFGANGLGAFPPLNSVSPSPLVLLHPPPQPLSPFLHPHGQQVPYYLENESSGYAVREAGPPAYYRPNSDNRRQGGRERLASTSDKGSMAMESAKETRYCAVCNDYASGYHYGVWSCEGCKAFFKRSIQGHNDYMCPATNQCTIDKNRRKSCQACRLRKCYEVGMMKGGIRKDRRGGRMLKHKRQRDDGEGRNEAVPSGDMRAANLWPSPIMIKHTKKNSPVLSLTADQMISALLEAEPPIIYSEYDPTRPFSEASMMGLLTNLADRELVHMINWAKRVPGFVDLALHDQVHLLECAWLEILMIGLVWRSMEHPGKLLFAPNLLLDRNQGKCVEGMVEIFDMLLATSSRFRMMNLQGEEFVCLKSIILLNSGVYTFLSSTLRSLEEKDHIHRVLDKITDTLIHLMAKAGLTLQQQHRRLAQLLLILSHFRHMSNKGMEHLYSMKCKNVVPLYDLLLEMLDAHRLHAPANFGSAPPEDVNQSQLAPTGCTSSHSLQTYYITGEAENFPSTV

Experiment [12] has as its target chimpanzee Androgen Receptor (AR), AR (gene 747460) (UniProt O97775). As to the kind of experiment: NVS_NR_cAR: NovaScreen (NVS) Nuclear Receptor Binding Assay for chimpanzee Androgen Receptor (AR) (AID 2283346).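 Also: radioligand displacement from AR measured by scintillation counting in a cell-free assay; a loss of bound radioligand signal versus DMSO counts as binding.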 The gist of the method:
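Cell-free competition binding with insect-cell (Sf9/Sf21) extracted chimpanzee AR; scintillation signal from lysate at 72 h. Screened in duplicate at 25 uM, then concentration-response for actives; fitting relative to DMSO.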

Experiment [13] deals with human Neurokinin, NK2 Receptor, TACR2 (gene 6865) (UniProt P21452). As to the kind of experiment: NVS_GPCR_hNK2: NovaScreen (NVS) G Protein-Coupled Receptor Assay for human Neurokinin, NK2 Receptor (AID 2283278).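 Also: actives reduce bound radioligand signal relative to DMSO baseline.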 Put shortly: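 Test chemicals displace a radioligand from receptor prepared from CHO cells in a cell-free format, read after 4 hours by scintillation counting on filters. Screening starts at 25 uM in duplicate, and active chemicals then go to concentration series.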
Sequence of human Neurokinin, NK2 Receptor, TACR2 (gene 6865) (P21452 whole entry, looked up): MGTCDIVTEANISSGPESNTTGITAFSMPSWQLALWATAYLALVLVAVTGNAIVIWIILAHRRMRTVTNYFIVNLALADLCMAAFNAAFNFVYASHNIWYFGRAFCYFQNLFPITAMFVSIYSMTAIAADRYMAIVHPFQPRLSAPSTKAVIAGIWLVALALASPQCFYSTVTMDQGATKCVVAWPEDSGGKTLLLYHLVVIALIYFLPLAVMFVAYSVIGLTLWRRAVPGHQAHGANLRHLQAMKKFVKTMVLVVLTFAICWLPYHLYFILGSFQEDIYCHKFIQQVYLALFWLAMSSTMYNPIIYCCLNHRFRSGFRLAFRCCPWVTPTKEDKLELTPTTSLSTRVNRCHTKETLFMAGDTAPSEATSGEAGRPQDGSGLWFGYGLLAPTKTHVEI

Experiment [14] concerns the target D(1A) dopamine receptor (Homo sapiens) (UniProt P21728). As to the kind of experiment: NVS_GPCR_hDRD1: NovaScreen (NVS) G Protein-Coupled Receptor Assay for human Dopamine Receptor D1 (DRD1) (AID 2283269). Put shortly: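 Extracted HEK293 DRD1 is incubated 1 h with compound and a tritiated or iodinated radioligand, then filtered and counted. Screening runs 25 uM in duplicate with on-plate positive and negative controls.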

Experiment [15] deals with Sodium channel protein type 1 subunit alpha (Rattus norvegicus) (UniProt P04774). As to the kind of experiment: NVS_IC_rNaCh_site2: NovaScreen (NVS) Ion Channel Assay for rat Sodium Channel, Site 2 (NaCh) (AID 2283322).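 Also: hit means loss of radioligand binding signal relative to DMSO so AC50 marks displacement.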 Put shortly: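 Initial duplicate single-point testing at 25 uM, followed by concentration-response runs for actives. Binding of radioligand to rat forebrain membranes quantified after 1 h via filter-based radiodetection.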

For experiment [16], the target named is human Adenosine A2a Receptor (AdoRA2a), ADORA2A (gene 135) (UniProt P29274). As to the kind of experiment: NVS_GPCR_hAdoRA2a: NovaScreen (NVS) G Protein-Coupled Receptor Assay for human Adenosine A2a Receptor (AdoRA2a) (AID 2283256). The gist of the method: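 HEK293-derived receptor preparation, radioligand displacement, 1.5 h, filtration + scintillation read. Loss of bound signal scored vs DMSO. Single-point 25 uM in duplicate first, then concentration-response for actives.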

For experiment [17], the target named is human Opioid Receptor Mu (Opiate Mu), OPRM1 (gene 4988) (UniProt P35372). As to the kind of experiment: NVS_GPCR_hOpiate_mu: NovaScreen (NVS) G Protein-Coupled Receptor Assay for human Opioid Receptor Mu (Opiate Mu) (AID 2283290).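 Also: hits lower bound tracer signal versus DMSO meaning displacement of the ligand.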 The gist of the method: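 Here, radioligand binding to CHO-extracted receptor was measured after 2.5 h using filter-based scintillation detection. Initial single-concentration screening used 25 uM in duplicate with plate controls; confirmed actives went to concentration-response testing.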

Experiment [18] deals with rat Adrenergic Receptor, Alpha 2 (Adra2), Non-selective Binding, Adra2a (gene 25083) (UniProt P22909). As to the kind of experiment: NVS_GPCR_rAdra2_NonSelective: NovaScreen (NVS) G Protein-Coupled Receptor Assay for rat Adrenergic Receptor, Alpha 2 (Adra2), Non-selective Binding (AID 2283299). The gist of the method:
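Filter-based scintillation counting of radioligand binding to rat cortical membrane receptors, measured 1.25 hours post-dosing; loss of signal versus DMSO indicates displacement. Initial single-concentration duplicate at 25 uM, then concentration series.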

Experiment [19] concerns the target human Androgen Receptor (AR), AR (gene 367) (UniProt P10275). As to the kind of experiment: NVS_NR_hAR: NovaScreen (NVS) Nuclear Receptor Binding Assay for human Androgen Receptor (AR) (AID 2283332). The gist of the method:
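Radioligand competitive binding, scintillation read-out, in cell-free extract from LnCAP, measured 20 h after dosing. Screened first in duplicate at 25 uM, then concentration series for actives; activity fitted against DMSO.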

Sequence of Estrogen receptor (Homo sapiens) + Estrogen receptor beta (Homo sapiens) (P03372 whole entry, looked up, the tested form may be a part): as the sequence (P03372 whole entry, looked up, the tested form may be a part) above
Sequence of Estrogen receptor (Homo sapiens) + Estrogen receptor beta (Homo sapiens) (Q92731 whole entry, looked up, the tested form may be a part): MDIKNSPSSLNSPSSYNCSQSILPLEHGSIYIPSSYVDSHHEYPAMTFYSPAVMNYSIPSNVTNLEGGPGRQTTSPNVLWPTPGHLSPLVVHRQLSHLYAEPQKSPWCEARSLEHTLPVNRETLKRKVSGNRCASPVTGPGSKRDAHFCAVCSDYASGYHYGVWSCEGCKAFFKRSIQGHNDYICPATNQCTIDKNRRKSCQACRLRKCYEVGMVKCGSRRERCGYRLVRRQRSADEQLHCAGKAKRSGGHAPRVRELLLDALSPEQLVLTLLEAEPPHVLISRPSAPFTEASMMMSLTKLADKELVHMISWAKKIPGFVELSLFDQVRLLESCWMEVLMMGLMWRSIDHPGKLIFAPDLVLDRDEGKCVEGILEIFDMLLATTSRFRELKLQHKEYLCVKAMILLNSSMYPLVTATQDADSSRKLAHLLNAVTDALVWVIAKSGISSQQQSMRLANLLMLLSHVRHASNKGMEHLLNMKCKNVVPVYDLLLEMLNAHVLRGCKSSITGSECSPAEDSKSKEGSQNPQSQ
Sequence of chimpanzee Androgen Receptor (AR), AR (gene 747460) (O97775 whole entry, looked up): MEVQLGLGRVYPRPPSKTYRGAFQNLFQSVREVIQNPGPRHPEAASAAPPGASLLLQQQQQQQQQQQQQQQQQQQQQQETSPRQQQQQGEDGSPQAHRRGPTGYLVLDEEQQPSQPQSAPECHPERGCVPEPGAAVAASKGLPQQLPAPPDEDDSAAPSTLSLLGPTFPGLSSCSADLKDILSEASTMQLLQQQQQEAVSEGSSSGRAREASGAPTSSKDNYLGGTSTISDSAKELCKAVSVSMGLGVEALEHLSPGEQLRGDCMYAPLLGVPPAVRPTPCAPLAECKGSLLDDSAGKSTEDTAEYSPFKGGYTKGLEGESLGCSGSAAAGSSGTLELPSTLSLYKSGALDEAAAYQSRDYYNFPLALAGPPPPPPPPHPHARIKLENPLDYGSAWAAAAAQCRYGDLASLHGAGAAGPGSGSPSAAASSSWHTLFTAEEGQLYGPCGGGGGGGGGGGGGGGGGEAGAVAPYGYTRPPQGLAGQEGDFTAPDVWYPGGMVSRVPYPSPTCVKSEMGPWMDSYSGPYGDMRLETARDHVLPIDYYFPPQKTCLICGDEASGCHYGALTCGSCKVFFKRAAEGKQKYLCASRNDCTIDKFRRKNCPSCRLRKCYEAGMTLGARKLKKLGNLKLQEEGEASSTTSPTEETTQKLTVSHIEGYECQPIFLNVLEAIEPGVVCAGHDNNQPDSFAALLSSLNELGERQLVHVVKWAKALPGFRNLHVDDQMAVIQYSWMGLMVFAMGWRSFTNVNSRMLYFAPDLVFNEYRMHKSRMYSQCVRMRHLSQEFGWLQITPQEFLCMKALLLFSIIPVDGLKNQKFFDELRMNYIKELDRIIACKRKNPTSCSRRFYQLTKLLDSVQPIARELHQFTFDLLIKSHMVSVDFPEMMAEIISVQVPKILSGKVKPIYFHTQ
Sequence of rat Peripheral-type Benzodiazepine Receptor (PBR), Tspo (gene 24230) (P16257 whole entry, looked up): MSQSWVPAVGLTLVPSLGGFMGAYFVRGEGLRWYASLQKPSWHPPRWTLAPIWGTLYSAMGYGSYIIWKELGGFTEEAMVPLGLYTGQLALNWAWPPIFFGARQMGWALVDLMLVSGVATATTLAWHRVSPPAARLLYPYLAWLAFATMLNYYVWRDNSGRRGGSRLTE
Sequence of D(1A) dopamine receptor (Homo sapiens) (P21728 whole entry, looked up): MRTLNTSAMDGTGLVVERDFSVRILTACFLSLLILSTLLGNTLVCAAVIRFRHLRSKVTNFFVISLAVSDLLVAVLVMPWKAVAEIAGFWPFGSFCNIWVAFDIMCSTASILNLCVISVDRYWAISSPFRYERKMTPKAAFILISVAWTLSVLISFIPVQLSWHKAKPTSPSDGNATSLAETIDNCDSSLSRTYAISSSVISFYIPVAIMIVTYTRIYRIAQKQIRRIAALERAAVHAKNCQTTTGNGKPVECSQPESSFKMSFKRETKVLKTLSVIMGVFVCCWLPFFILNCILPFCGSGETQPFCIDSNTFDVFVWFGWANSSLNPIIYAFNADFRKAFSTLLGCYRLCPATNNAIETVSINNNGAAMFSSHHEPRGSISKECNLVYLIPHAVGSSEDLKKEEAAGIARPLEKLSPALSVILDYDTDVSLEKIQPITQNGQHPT

Regarding `CCCCCCOC(=O)c1ccccc1`, the call in experiment [1], in experiment [2], in [3] and in [4] was inactive.

Turning to `CN(C)Cc1ccccc1O`, the call in experiment [5], in [2], in experiment [3] and in experiment [4] was inactive.

For the compound `COC(=O)C1CCC(C(=O)OC)CC1` (stereo unspecified), the call in experiment [2], in experiment [3] and in experiment [4] was inactive.

For `CCN(CC)c1ccc2c(C)cc(=O)oc2c1`, the result in experiment [6] and in [11] was inactive. Moreover, the AC50 was 10.3 µM (active) in [7]; 3.01 µM (active) in [8]; 4.66 µM (active) in [9]; 3.32 µM (active) in experiment [10]; 5 µM (active) in experiment [12].

As to `CNC(=S)NC`, the call in experiment [2] and in experiment [3] was inactive.

Consider `C1COCCN1`, for which the AC50 in experiment [8] was 6.07 µM (active). The outcome in experiment [2], in experiment [3] and in [4] was inactive.

On to `O=S(=O)(O)c1ccc2ccccc2c1`, for which the outcome in [2] and in experiment [3] was inactive.

Turning to `CCCCOCCOCCOC(=O)CCCCC(=O)OCCOCCOCCCC`, the result in experiment [9] was inactive.

As to `c1ccc(B(c2ccccc2)c2ccccc2)cc1`, the result in experiment [11] was inactive. For the same compound, the AC50 is 17.5 µM (active) in experiment [12], 13.9 µM (active) in [5], 78.5 µM (active) in [2] and 55.7 µM (active) in experiment [3].

In the case of `CCN(Cc1cccc(S(=O)(=O)O)c1)c1ccc(C(=C2C=CC(=[N+](CC)Cc3cccc(S(=O)(=O)O)c3)C=C2)c2ccc(O)cc2S(=O)(=O)[O-])cc1`, in [12], the concentration at half-maximal activity (AC50) is 13.2 µM (active). Besides, the call in [2], in [3] and in experiment [4] was inactive.

On to `Cc1ccc(S(=O)(=O)NCl)cc1`, for which the result in [2] and in [3] was inactive.

With `CCCCCCOC(=O)c1ccccc1O`, the compound was called inactive in experiment [2] and in experiment [3]. Further, in [4], the AC50 is 60.2 µM (active).

For the compound `O=C(OCCOCCOCCOC(=O)c1ccccc1)c1ccccc1`, in experiment [9], the concentration at half-maximal activity (AC50) is 9.76 µM (active). In addition, the compound was called inactive in experiment [2], in [3] and in experiment [4].

As to `OC[C@@H](O)[C@@H](O)[C@H](O)[C@@H](O)CO`, the outcome in experiment [2] and in [3] was inactive.

Regarding `Nc1ccc([N+](=O)[O-])cc1O`, the result in experiment [13], in experiment [11] and in experiment [5] was inactive.

With `Nc1ccc(Oc2cccc(Oc3ccc(N)cc3)c2)cc1`, the result in experiment [14] and in [8] was inactive. For the same compound, the half-maximal activity concentration (AC50) is 12.1 µM (active) in experiment [15] and 13.3 µM (active) in experiment [10].

With `CCCCOc1ccc(N)cc1`, the call in [2], in experiment [3] and in experiment [4] was inactive.

On to `CCCCCCCCCCCCCCCC[N+](C)(C)Cc1ccccc1`, for which the concentration at half-maximal activity (AC50) is 16.4 µM (active) in experiment [16]; 1.57 µM (active) in [14]; 0.584 µM (active) in experiment [7]; 2.11 µM (active) in experiment [13]; 1.44 µM (active) in experiment [17]; 38.6 µM (active) in experiment [18]. The values for the AC50 in [9] and in experiment [10] were 41.3 µM (active) and 9.82 µM (active), respectively. For the same compound, the outcome in experiment [15], in experiment [11] and in experiment [5] was inactive.

Regarding `Cc1cc(C)cc(O)c1`, the compound was called inactive in experiment [17], in experiment [5], in [2], in experiment [3] and in [4].

For the compound `CC(=O)Nc1ccc(N=Nc2cc(C)ccc2O)cc1`, the AC50 in [9] was 2.21 µM (active); in experiment [19], 31.4 µM (active). For the same compound, the call in experiment [12] was inactive.
